PubChem BioAssay (EPA / NIEHS)
Active and inactive are the calls of the source. The calls were made as follows: active = hit-call score of the fitted dose curve at least 0.9, where 1 is the maximum; inactive = score below 0.9.

Tests used:
Conditions in all cases: mRNA level, 48 h; actives raise or lower the signal
[1] = read-out: Interleukin 6 Receptor (IL6R), IL6R (gene 3570); assay: LTEA_HepaRG_IL6R: Life Technologies and Expression Analysis (LTEA) Assay for Interleukin 6 Receptor (IL6R) using HepaRG (AID 2283510);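 as to AC50: TaqMan qRT-PCR signal normalized to ACTB GAPDH and POLR2A housekeeping genes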
Method in brief: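 Differentiated human HepaRG cells, plated 48 h then switched to serum-free induction medium, were dosed in duplicate for 48 h at eight half-log concentrations up to 100 uM in 0.5% DMSO. IL6R mRNA quantified by qRT-PCR, normalized to ACTB/GAPDH/POLR2A; bidirectional fit versus DMSO.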

[2] = read-out: Potassium channel subfamily K member 1 (KCNK1), KCNK1 (gene 3775); assay: LTEA_HepaRG_KCNK1: Life Technologies and Expression Analysis (LTEA) Assay for Potassium channel subfamily K member 1 (KCNK1) using HepaRG (AID 2283511)
Method in brief: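 Gain or loss of KCNK1 mRNA is the read-out, quantified by qRT-PCR against three housekeeping genes after 48 h chemical treatment of human HepaRG liver cells. Concentrations ran from 100 uM downward in half-log steps, vehicle 0.5% DMSO.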

[3] = read-out: Keratin 19 (KRT19), KRT19 (gene 3880); assay: LTEA_HepaRG_KRT19: Life Technologies and Expression Analysis (LTEA) Assay for Keratin 19 (KRT19) using HepaRG (AID 2283512)
Method in brief: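 Gene-expression endpoint in the human liver line HepaRG after 48 h exposure to up to 100 uM test chemical with 0.5% DMSO vehicle; KRT19 mRNA by qRT-PCR, analyzed bidirectionally versus DMSO.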

[4] = read-out: JUN Transcription Factor, JUN (gene 3725); assay: LTEA_HepaRG_JUN: Life Technologies and Expression Analysis (LTEA) Assay for JUN Transcription Factor using HepaRG (AID 2283513)
Method in brief: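 Differentiated HepaRG cells were exposed to chemicals for 48 h in serum-free induction medium, 8 concentrations from 100 uM in half-log steps, 0.5% DMSO vehicle, in duplicate. JUN mRNA was quantified by TaqMan qRT-PCR, normalized to ACTB, GAPDH, POLR2A.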

[5] = read-out: Lipase C (LIPC), LIPC (gene 3990); assay: LTEA_HepaRG_LIPC: Life Technologies and Expression Analysis (LTEA) Assay for Lipase C (LIPC) using HepaRG (AID 2283514)
Method in brief: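 Read-out is LIPC transcript level by TaqMan qRT-PCR, normalized to three housekeeping genes, after 48 h chemical treatment of human HepaRG liver cells. Curves span eight concentrations topping at 100 uM; activity in either direction scored relative to 0.5% DMSO.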

[6] = read-out: Lipoprotein lipase (LPL), LPL (gene 4023); assay: LTEA_HepaRG_LPL: Life Technologies and Expression Analysis (LTEA) Assay for Lipoprotein lipase (LPL) using HepaRG (AID 2283515)
Method in brief: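 Read-out is LPL transcript level by qRT-PCR, normalized to three housekeeping genes and fitted bidirectionally against the DMSO control. Human HepaRG cells received chemicals for 48 h at up to 100 uM.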

[7] = read-out: MicroRNA 122 (MIR122), gene 406906; assay: LTEA_HepaRG_MIR122: Life Technologies and Expression Analysis (LTEA) Assay for MicroRNA 122 (MIR122) using HepaRG (AID 2283516); also: the transcript read is the microRNA miR-122
Method in brief: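 Differentiated human HepaRG cells were exposed 48 h in serum-free induction medium to eight half-log concentrations (top 100 uM, 0.5% DMSO). Transcript level was measured by TaqMan qRT-PCR, normalized to ACTB, GAPDH and POLR2A, and fitted bidirectionally versus DMSO.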

[8] = read-out: matrix metalloproteinase-10 (MMP10), MMP10 (gene 4319); assay: LTEA_HepaRG_MMP10: Life Technologies and Expression Analysis (LTEA) Assay for matrix metalloproteinase-10 (MMP10) using HepaRG (AID 2283517)
Method in brief: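 Gain or loss of MMP10 mRNA is fitted relative to the 0.5% DMSO vehicle. The human hepatic line HepaRG receives a 48-hour serum-free exposure, in duplicate, with a maximum concentration of 100 uM.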

[9] = read-out: MYC, MYC (gene 4609); assay: LTEA_HepaRG_MYC: Life Technologies and Expression Analysis (LTEA) Assay for MYC using HepaRG (AID 2283518)
Method in brief: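 Cells are thawed, plated and cultured 48 h, then treated for 48 h with test chemicals (eight half-log concentrations from 100 uM, 0.5% DMSO vehicle). RNA is isolated and MYC expression quantified by qRT-PCR against three housekeeping genes.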

[10] = read-out: matrix metalloproteinase-3 (MMP3), MMP3 (gene 4314); assay: LTEA_HepaRG_MMP3: Life Technologies and Expression Analysis (LTEA) Assay for matrix metalloproteinase-3 (MMP3) using HepaRG (AID 2283519)
Method in brief: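 HepaRG, human; 48 h dosing, 8 conc. (max 100 uM, half-log), duplicate, 0.5% DMSO. Readout: MMP3 transcript by Fluidigm TaqMan qRT-PCR, ACTB/GAPDH/POLR2A-normalised. Gain or loss fitted vs DMSO.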

[11] = read-out: Protein phosphatase 2A (PPP2R4), PTPA (gene 5524); assay: LTEA_HepaRG_PPP2R4: Life Technologies and Expression Analysis (LTEA) Assay for Protein phosphatase 2A (PPP2R4) using HepaRG (AID 2283522)
Method in brief: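 Differentiated HepaRG cells in serum-free induction medium were exposed in duplicate for 48 h to eight concentrations, top 100 uM with half-log dilutions, in 0.5% DMSO. PPP2R4 mRNA was quantified by TaqMan qRT-PCR, normalized to ACTB, GAPDH and POLR2A.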

[12] = read-out: Phosphatase and tensin (PTEN), PTEN (gene 5728); assay: LTEA_HepaRG_PTEN: Life Technologies and Expression Analysis (LTEA) Assay for Phosphatase and tensin (PTEN) using HepaRG (AID 2283523)
Method in brief: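 Read-out is PTEN transcript level by multiplexed TaqMan qRT-PCR after 48 h chemical treatment of human HepaRG cultures in serum-free induction medium. Concentrations spanned 100 uM downward in half-log steps, 0.5% DMSO throughout; activity fitted in both directions against vehicle.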

[13] = read-out: solute carrier (SLC22A1), SLC22A1 (gene 6580); assay: LTEA_HepaRG_SLC22A1: Life Technologies and Expression Analysis (LTEA) Assay for solute carrier (SLC22A1) using HepaRG (AID 2283524)
Method in brief: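 HepaRG (human liver line), 48 h dosing in serum-free induction medium; 8 conc., half-log down from 100 uM, 0.5% DMSO vehicle, duplicates. Endpoint: SLC22A1 mRNA, qRT-PCR, housekeeping-normalized; gain/loss fit vs DMSO.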

[14] = read-out: Pyruvate Dehydrogenase Kinase 4 (PDK4), PDK4 (gene 5166); assay: LTEA_HepaRG_PDK4: Life Technologies and Expression Analysis (LTEA) Assay for Pyruvate Dehydrogenase Kinase 4 (PDK4) using HepaRG (AID 2283525)
Method in brief: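 In this multiplexed human HepaRG expression assay, cells are treated 48 h with test chemicals across an eight-point range starting at 100 uM. PDK4 mRNA changes, normalized to ACTB/GAPDH/POLR2A, are fitted in both directions relative to vehicle.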

[15] = read-out: NAD(P)H dehydrogenase [quinone] 1 (NQO1), NQO1 (gene 1728); assay: LTEA_HepaRG_NQO1: Life Technologies and Expression Analysis (LTEA) Assay for NAD(P)H dehydrogenase [quinone] 1 (NQO1) using HepaRG (AID 2283526)
Method in brief: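 Differentiated HepaRG cells, plated 48 h and then switched to serum-free induction medium, were exposed in duplicate for 48 h to 8-point half-log concentrations up to 100 uM in 0.5% DMSO. mRNA measured by qRT-PCR, normalized to ACTB, GAPDH, POLR2A; bidirectional fit versus DMSO.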

[16] = read-out: Nuclear factor erythroid 2-related factor 2 (Homo sapiens) (UniProt Q16236); assay: LTEA_HepaRG_NFE2L2: Life Technologies and Expression Analysis (LTEA) Assay for Nuclear factor erythroid 2-related factor 2 (NFE2L2) Transcription Factor using HepaRG (AID 2283527)
Method in brief: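 Transcript level of NFE2L2 is the read-out, measured by microfluidic TaqMan qRT-PCR and normalized to three housekeeping genes. Human HepaRG cultures received test chemical for 48 h at up to 100 uM in half-log steps. Gain or loss of signal is fitted relative to 0.5% DMSO.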

[17] = read-out: succinate dehydrogenase complex iron sulfur subunit B (SDHB), SDHB (gene 6390); assay: LTEA_HepaRG_SDHB: Life Technologies and Expression Analysis (LTEA) Assay for succinate dehydrogenase complex iron sulfur subunit B (SDHB) using HepaRG (AID 2283528)
Method in brief: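 HepaRG, 48 h exposure, 8-pt half-log series from 100 uM in 0.5% DMSO, duplicates. Readout: SDHB mRNA by Fluidigm qRT-PCR vs housekeeping genes; bidirectional fit relative to DMSO.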

[18] = read-out: Signal transducer and activator of transcription 3 (Homo sapiens) (UniProt P40763); assay: LTEA_HepaRG_STAT3: Life Technologies and Expression Analysis (LTEA) Assay for Signal transducer and activator of transcription (STAT3) using HepaRG (AID 2283529)
Method in brief: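 Read-out is STAT3 mRNA level by qRT-PCR, normalized to three housekeeping genes, in human HepaRG liver cells treated for 48 h. Concentrations ran from 100 uM downward in half-log steps; curves were fitted for gain or loss relative to 0.5% DMSO.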

[19] = read-out: Nuclear factor NF-kappa-B p105 subunit (Homo sapiens) (UniProt P19838); assay: LTEA_HepaRG_NFKB1: Life Technologies and Expression Analysis (LTEA) Assay for Nuclear Factor Kappa B Subunit 1 (NFKB1) using HepaRG (AID 2283521)
Method in brief: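 Differentiated human HepaRG cells were exposed for 48 h in serum-free induction medium to eight concentrations (top 100 uM, half-log steps, 0.5% DMSO), in duplicate. NFKB1 mRNA was measured by TaqMan qRT-PCR, normalized to ACTB/GAPDH/POLR2A, and fitted bidirectionally against DMSO.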

Measured: AC50

Sequence of Signal transducer and activator of transcription 3 (Homo sapiens) (P40763 whole entry, looked up): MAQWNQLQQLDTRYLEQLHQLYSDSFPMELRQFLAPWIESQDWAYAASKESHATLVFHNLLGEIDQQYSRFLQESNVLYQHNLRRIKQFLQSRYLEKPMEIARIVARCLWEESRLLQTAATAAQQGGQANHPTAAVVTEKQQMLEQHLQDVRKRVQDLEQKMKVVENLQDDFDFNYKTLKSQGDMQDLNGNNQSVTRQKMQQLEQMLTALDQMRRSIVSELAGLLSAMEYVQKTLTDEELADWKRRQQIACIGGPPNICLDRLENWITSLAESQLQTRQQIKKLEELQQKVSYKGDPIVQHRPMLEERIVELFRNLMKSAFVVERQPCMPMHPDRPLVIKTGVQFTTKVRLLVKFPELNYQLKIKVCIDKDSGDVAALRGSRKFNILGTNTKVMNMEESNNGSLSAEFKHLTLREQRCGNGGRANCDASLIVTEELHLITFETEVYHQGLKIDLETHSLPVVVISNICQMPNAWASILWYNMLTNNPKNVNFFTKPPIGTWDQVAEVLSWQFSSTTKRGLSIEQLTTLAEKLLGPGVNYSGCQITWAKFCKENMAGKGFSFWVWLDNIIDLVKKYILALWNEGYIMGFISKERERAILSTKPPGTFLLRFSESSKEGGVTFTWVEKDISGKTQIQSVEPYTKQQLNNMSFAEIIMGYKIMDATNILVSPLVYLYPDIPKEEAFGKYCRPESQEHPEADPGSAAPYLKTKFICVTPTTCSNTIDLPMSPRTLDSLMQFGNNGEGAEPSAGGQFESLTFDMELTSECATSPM
Sequence of Nuclear factor erythroid 2-related factor 2 (Homo sapiens) (Q16236 whole entry, looked up): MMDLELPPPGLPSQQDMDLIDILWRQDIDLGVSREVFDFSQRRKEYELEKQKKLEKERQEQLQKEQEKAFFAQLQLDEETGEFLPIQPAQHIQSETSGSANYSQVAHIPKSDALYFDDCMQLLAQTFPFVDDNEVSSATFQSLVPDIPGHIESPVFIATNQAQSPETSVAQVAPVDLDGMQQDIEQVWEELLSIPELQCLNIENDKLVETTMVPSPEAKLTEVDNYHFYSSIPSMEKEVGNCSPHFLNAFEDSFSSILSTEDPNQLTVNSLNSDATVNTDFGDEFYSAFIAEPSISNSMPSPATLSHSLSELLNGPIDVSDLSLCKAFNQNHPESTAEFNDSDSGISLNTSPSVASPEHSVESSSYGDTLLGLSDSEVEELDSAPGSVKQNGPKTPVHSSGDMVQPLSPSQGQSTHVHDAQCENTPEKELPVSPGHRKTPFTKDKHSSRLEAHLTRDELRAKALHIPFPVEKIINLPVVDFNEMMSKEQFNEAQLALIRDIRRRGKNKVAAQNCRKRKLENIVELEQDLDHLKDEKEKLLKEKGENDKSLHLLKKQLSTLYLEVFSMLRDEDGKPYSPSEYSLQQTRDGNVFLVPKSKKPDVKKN
Sequence of Nuclear factor NF-kappa-B p105 subunit (Homo sapiens) (P19838 whole entry, looked up): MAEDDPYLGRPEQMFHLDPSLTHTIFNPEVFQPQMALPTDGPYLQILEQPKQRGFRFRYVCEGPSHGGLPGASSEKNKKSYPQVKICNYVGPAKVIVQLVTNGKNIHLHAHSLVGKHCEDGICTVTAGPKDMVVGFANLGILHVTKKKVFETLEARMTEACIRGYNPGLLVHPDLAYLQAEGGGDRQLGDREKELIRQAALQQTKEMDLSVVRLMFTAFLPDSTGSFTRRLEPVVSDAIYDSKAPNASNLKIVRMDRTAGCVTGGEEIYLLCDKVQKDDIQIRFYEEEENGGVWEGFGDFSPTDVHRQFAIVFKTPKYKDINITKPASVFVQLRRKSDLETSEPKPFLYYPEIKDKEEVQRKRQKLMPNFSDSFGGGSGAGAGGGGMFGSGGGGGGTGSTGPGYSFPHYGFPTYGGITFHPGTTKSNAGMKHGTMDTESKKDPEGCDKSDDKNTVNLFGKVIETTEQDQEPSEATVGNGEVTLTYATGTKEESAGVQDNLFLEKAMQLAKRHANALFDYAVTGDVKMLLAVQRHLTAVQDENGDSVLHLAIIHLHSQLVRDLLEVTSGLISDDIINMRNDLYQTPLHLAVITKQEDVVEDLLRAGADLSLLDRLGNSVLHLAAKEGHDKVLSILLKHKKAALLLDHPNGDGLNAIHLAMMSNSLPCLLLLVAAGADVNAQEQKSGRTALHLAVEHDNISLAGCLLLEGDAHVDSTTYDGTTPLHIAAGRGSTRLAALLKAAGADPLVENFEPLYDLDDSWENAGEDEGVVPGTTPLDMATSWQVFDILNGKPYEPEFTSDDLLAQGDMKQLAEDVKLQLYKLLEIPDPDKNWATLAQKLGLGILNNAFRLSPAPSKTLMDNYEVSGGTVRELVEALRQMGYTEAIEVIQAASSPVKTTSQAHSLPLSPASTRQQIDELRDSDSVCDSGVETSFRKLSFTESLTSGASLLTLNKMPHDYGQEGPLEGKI

COc1cc(C=O)cc2c1[C@H](COC(N)=O)[C@]1(OC(C)=O)ON2C[C@H]2[C@@H]1N2C(C)=O
inactive: [2] | [5] | [7] | [9] | [11] | [15] | [18]
active: [1] 24.7 µM | [3] 1.49 µM | [4] 5 µM | [6] 0.272 µM | [8] 1.58 µM | [10] 1.44 µM | [12] 29.9 µM | [13] 0.58 µM | [14] 95.3 µM | [16] 93.1 µM | [17] 93.4 µM

COP(=S)(OC)SCN1C(=O)c2ccccc2C1=O
not listed: [3]
inactive: all other assays above

OCCCl
not listed: [15] | [19]
inactive: all other assays above

Clc1ccc(Cl)c(Cl)c1
active: [6] 50 µM | [13] 20 µM
not listed: [19]
inactive: all other assays above

Cc1ccc([N+](=O)[O-])cc1
not listed: [19]
inactive: all other assays above

CCOc1cccc(C2(N3CCN(c4ccccc4)CC3)CCC(C)CC2)c1 (configuration not stated)
active: [10] 89.9 µM
not listed: [19]
inactive: all other assays above
